Test results as given in the supplement of paper PMC6555819.

Legend:
Experiment in all cases: PBM binding z-score (relative to random genomic background probes); higher = stronger binding; sequences stand for … in GC…GCGATTGACAGCGTAGAATGAAGG
[1] = tested on: RARb homodimer (NR concentration 270 nM)
Procedure, shortened: (§1)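 Ligand-free nuclear receptor dimers were applied to custom Agilent 4×180K protein-binding microarrays whose double-stranded probes carried direct-repeat seeds, single-nucleotide variants, half-site ablations and random human genomic background sequences in 34-nt variable regions. Incubation lasted 1 h. Binding z-scores were computed against the random background probes from regression-normalized fluorescence.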

[2] = tested on: RARg:RXRa (NR concentration 270 nM, RXRa partner concentration 90 nM)
Procedure, shortened: as §1

[3] = tested on: RARg homodimer (NR concentration 270 nM)
Procedure, shortened: as §1

[4] = tested on: RXRa DBDmut IVT, anti-RXR (DBD mutation: RXRa K156A/R161A, NR concentration 90 nM)
Procedure, shortened: as §1

[5] = tested on: RXRa homodimer (NR concentration 180 nM)
Procedure, shortened: as §1

[6] = tested on: THRa:RXRa (NR concentration 90 nM, RXRa partner concentration 90 nM)
Procedure, shortened: as §1

[7] = tested on: THRa homodimer (NR concentration 90 nM)
Procedure, shortened: as §1

[8] = tested on: VDR homodimer (NR concentration 270 nM)
Procedure, shortened: as §1

Sequence | PBM binding z-score [1] | PBM binding z-score [2] | PBM binding z-score [3] | PBM binding z-score [4] | PBM binding z-score [5] | PBM binding z-score [6] | PBM binding z-score [7] | PBM binding z-score [8]
ATTGAAAGGTCGAAGGTGAGTATACCCACCCGAA | 2.54 | 4.17 | 3.76 | 1.26 | 5.43 | 2.22 | 0.13 | 0.982
ATCGAAAGGTCGTGAGGTGAGTAAACAGAAAGGC | 2.71 | 4.68 | 4.11 | 1.25 | 4.91 | 3.31 | 1.1 | 0.838
AGAATGAGGTTACCAATGATCAGGGAAACGCTTG | 0.796 | 2.23 | 1.63 | 0.994 | 2.62 | 2.61 | 0.788 | 0.0566
ATACCAAGGTGATCGTGAGGACGTTGATACTAAC | 0.51 | 0.635 | 0.393 | -0.27 | 0.264 | 2.96 | 1.97 | 0.714
GCATATAGGTAATACAAGGTTAAAGTCCGATTGT | 1.42 | 0.95 | 0.775 | 0.599 | 1.39 | 4.03 | 0.575 | 0.898
TTACCATGGTGAAAGGTCGTTGATGCACGCCTTG | 2.03 | 2.17 | 1.04 | 0.434 | 3.19 | 1.64 | 0.0302 | 1.19
TCATATAGGTAACTGCTAGGTGAAAGTCCGATCT | 0.607 | 0.501 | 0.315 | 1.53 | 0.853 | 1.43 | 0.668 | 0.0262
GCTATTAGTTTAAAGGGCAACCGAATGATTCTCG | 2.38 | 1.36 | 1.44 | 1.56 | 1.05 | 0.923 | 0.375 | 0.916
CGTCCAAGGTCGAGGTCAGTGAAAGAGACTCGAA | 4.16 | 4.8 | 5.32 | 2.57 | 4.65 | 3.93 | 2.42 | 2.96
GCTGCTAGGTCAACTGATGGTCAGCTCAAGCTCG | 3.67 | 5.5 | 5.38 | 1.62 | 2.96 | 3.09 | 1.25 | 0.00206
CGTCCAAGGTCATAGGAGGTGAGTGAAGACAGAT | 4.33 | 5.74 | 5.64 | 3.53 | 5.36 | 5.3 | 2.93 | 2.82
CGTCCAAGGGCAAGGTCAGTGAAAGAGACTCGAA | 3.82 | 3.23 | 4.43 | 1.07 | 2.23 | 2.9 | 1.11 | 1.21
CAAACTAGGTCACCGGAAGGTCTAAGTCCGCATG | 4.28 | 5.48 | 5.56 | 1.58 | 3.87 | 3.88 | 2.22 | 1.68
TAGCCTAGCTCATGCGGGCCAGTATAGTGTCGGC | -1.08 | -0.81 | -0.912 | -1.45 | -0.694 | -1.65 | -1.25 | -0.887
CGACCTAGGTCATTGACAGGACAGTGAATAGTAA | 3.01 | 5.2 | 4.67 | 2.83 | 3.09 | 3.2 | 0.892 | 1.47
ATCTCTAGGTAAAGATAGTTCAGTGTATGCAAAT | 1.22 | 0.725 | 0.952 | 0.412 | 0.465 | 1.05 | 0.467 | 0.96
TCTAGTTGGTCACGGCGGTCACACACGACGGGTA | 2.92 | 2.1 | 2.76 | 0.889 | 1.34 | 0.79 | 0.372 | 0.652
ATCTCTAGGTAACGTTCAGTGAAAGATCGATAGA | 0.194 | 0.535 | 0.638 | 0.201 | 0.277 | 0.969 | 0.455 | -0.197
CCTATTAGTAGACCATAAGGGCAACCGAAGCTCG | 1.65 | 0.962 | 0.835 | 0.475 | 0.769 | 1.57 | 1.11 | 0.68

Sequence | PBM binding z-score [1] | PBM binding z-score [2] | PBM binding z-score [3] | PBM binding z-score [4] | PBM binding z-score [5] | PBM binding z-score [6] | PBM binding z-score [7] | PBM binding z-score [8]
AATCCAGGGTCACTAGGCCAGAGTAGGTACGAAT | 3.4 | 5.39 | 4.98 | 2.49 | 5.55 | 3.54 | 1.29 | 2.57
ACTATTAGTTGACTTAGGGGAACCGATACGACGC | 0.325 | 0.568 | 0.663 | 1.15 | 0.583 | 1.11 | 0.616 | 0.357
ATACCAAGGTGATCGGGAGGTCGTTGATACTAAC | 1.96 | 2.79 | 0.879 | 0.167 | 1.44 | 2.58 | 1.27 | 1.99
CCTACTGGGCCAATCAGAGGTCATTGATCATATG | 4.14 | 4.56 | 3.26 | 0.861 | 3.82 | 3.13 | 1.38 | 3.81
ACTAGTTGGTCAGGTGAGGTCACACACAATTCGG | 4.31 | 4.16 | 4.17 | 1.23 | 4.21 | 4.85 | 5.01 | 4.61
CTCGAAAGGTCGGTTGAGGTGAGTATGCGGATAA | 2.57 | 2.73 | 2.73 | 0.85 | 2.4 | 5.15 | 1.43 | 0.532
GCGACTGGGGCATCAACAGGTTACCATAACTTAA | 1.25 | 0.983 | 0.509 | 0.306 | 0.415 | 0.721 | -0.0396 | -0.142
ATCTCTAGGTAAGACTCAGTTCAGTGATGAACGC | 0.637 | 0.588 | 0.547 | 0.656 | 0.315 | 0.739 | 0.755 | 1.4
CCGGCTGGGGCAGAAAGGTTACCATACCATCCGG | 2.18 | 1.68 | 1.35 | -1.28 | 1.74 | 0.969 | -0.459 | -0.229
ATATGTAGGTTAGCTGGGGTCAGTCAGACTAGGC | 3.61 | 3.36 | 2.88 | 0.894 | 3.64 | 5.02 | 2.36 | 2.29
TCTTGTAGAACAATAGAGGTTAAGAAAGTGCGCT | 1.19 | 0.879 | 0.347 | 0.757 | 1.42 | 1.53 | -0.547 | 0.225
CCTGCTAGCTCAATGGTCAGCTAAAGCAGCTCGC | 0.464 | -0.547 | -0.75 | 0.0586 | -0.756 | -0.535 | -0.555 | -0.94
ACTCGGAGGACAACGGTCAGAGCTACGCCAGTGA | 1.51 | 1.06 | 2.14 | 0.0365 | -0.0292 | 0.773 | -0.132 | -0.272
CCTAGCAGGCCGATCTGGGTCACTCAAGGCTTGA | 1.59 | 0.546 | 0.594 | -0.129 | 0.768 | 2.97 | 0.256 | -0.162
CGTCCAAGGTCAATGCTAGGTCAGGGAAAGCATT | 4.99 | 7.46 | 6.5 | 3.47 | 5.08 | 4.67 | 3.21 | 2.33
CGTCAAAGTTCAACTAAGGTAACGTACAGCACGC | 4.47 | 6.1 | 6.82 | 4.86 | 5.14 | 5.27 | 2.13 | 4.15
ATCTCTAGGTACGACTCAGTTCAGTGAAGAACGC | 0.848 | 0.255 | 0.331 | 1.19 | 0.123 | 0.879 | 0.878 | 2.02
CCGACTGGTGCATAAGGTTACCATAAGCCAGCCC | 1.25 | 0.548 | 0.37 | 0.0565 | 0.963 | 1.99 | 1.58 | 0.347
ACTAGCAGGCCTAGGGTCACTCAAGATTAGTCCG | 2.83 | 2.61 | 2.35 | 0.221 | 3.15 | 3.27 | 2.26 | 1.07

Sequence | PBM binding z-score [1] | PBM binding z-score [2] | PBM binding z-score [3] | PBM binding z-score [4] | PBM binding z-score [5] | PBM binding z-score [6] | PBM binding z-score [7] | PBM binding z-score [8]
CCTGCTAGGTCATGGTCACCTAATCTACAGTATG | 3.43 | 4.1 | 4.93 | 1.77 | 3.5 | 3.13 | 1.78 | 0.622
CTCGGAAGGTCGTGCTCAGGTGAGTATACCAAAC | 1.95 | 3.34 | 2.31 | 1.18 | 2.37 | 3.59 | 1.15 | 0.743
CGTCAATGTTCAACTAAGGTAACGTAAAGCACGC | 0.643 | 0.459 | 0.531 | 0.651 | 0.456 | 3.46 | 2.04 | 0.309
TCTCGGAGGACACGAAGGTCAGAGCCTTCCAGAG | 3.54 | 3.52 | 4.07 | 0.518 | 2.04 | 2.66 | 0.555 | 1.24
CCTTACGGGTCACGAGGTTATAGCTCGACGAGCG | 3.93 | 6.04 | 5.15 | 1.74 | 6.98 | 3.73 | 0.989 | 1.76
GCATATAGGGAATACAAGGTGAAAGTCCGATTGT | 0.509 | 0.203 | 0.249 | 0.292 | 0.268 | 3.15 | 0.78 | -0.263
TGTCAAAGTCCAAAGGTAACGTAAGTATCCACAC | 1.08 | 1.64 | 1.23 | 0.368 | 0.946 | 1.11 | -0.182 | 0.0854
TCTGCTAGGTCAACGATGGTCAACTAATCTGCTA | 3.58 | 4.12 | 5.25 | 1.32 | 2.75 | 3.24 | 1.05 | 0.125
ATCTCTAGCTAAAGATAGTTCAGTGAATGCAAAT | 0.481 | 0.461 | 0.353 | -0.2 | 0.159 | 0.114 | -0.112 | 0.516
TCTGCCAGGTCAACGATGGTCAGCTAATCTGCTA | 3.43 | 4.4 | 5.08 | 1.41 | 3.42 | 3.55 | 1.7 | 0.359
CCTAGCAGGCCAGGGCCACTCAAGCATTTCGCTT | -0.124 | -0.441 | -0.124 | -0.762 | -0.718 | -0.482 | -0.794 | -0.946
CCTTACGGGTCACGAGGGTATAGCACGACGAGCG | 3.35 | 5.85 | 5.72 | 0.613 | 6.79 | 3.56 | 0.0461 | 1.29
TCGAGTAGGTTATTCGGGGCATTCAGCCAACATA | 0.766 | 0.44 | 0.448 | 0.744 | 0.31 | 2.61 | 0.314 | 0.9
CGTCCAAGGTCAGAGAGGTCAGTGCATGCCGAGT | 5.13 | 6.03 | 6.95 | 3.49 | 5.11 | 4.21 | 2.91 | 6.02
TCTTGTAGATCAACAGGAGTTTAAGAAAGATCGA | -0.522 | 0.249 | -0.0816 | 0.335 | 0.176 | -0.275 | -1.05 | 0.485
ATCCAAAGGTCGTGAGGTGAGTATACAGAAAGGC | 3.47 | 5.02 | 4.46 | 1.72 | 5.91 | 3.66 | 1.97 | 1.63
TCTAGCAGGCCAGAGGGTCACGCAAGAGGTACGG | 3.37 | 3.78 | 3.41 | -0.273 | 4.06 | 2.33 | -0.0703 | 0.674
GCTGCTAGGTCAGGTTCGTCAGCTAACGGGTACG | 2.25 | 2.25 | 3.35 | 1.63 | 1.24 | 1.94 | 0.323 | 2.58
CGTTACGGGTCAAGGTTATAGCACGGGTGGTACG | 3.67 | 4.89 | 4.88 | 0.953 | 5.7 | 3.24 | 0.918 | 1.42
